From PubChem BioAssay (NCATS)
Inconclusive results are not listed. Active and inactive are the calls of the source. Calls come from the whole dose curve; as a rule, active = well fitted inhibition curve with a large enough effect; inconclusive = small, poorly fitted or top-dose-only effect; inactive = flat fitted curve, though single readings scatter. Where a SMILES comes first, the peptide text is derived from it. The star is where a group is joined. AFC = O=c1cc(C(F)(F)F)c2ccc(N*)cc2o1
% is set by controls: 0 for no effect and ±100 for the full control effect.

Assay: P-glycoprotein substrates identified in KB-8-5-11 adenocarcinoma cell line, qHTS therapeutic library screen (AID 1346987); note: nearly all actives have a fitted effect of over 65% in size
Conditions: KB-8-5-11 (P-gp overexpressing) viability, CellTiter-Glo, 72 h; series mostly up to 44.5 µM; activity change, negative = cytotoxicity: at the top concentration
Outline: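 In this qHTS, P-gp-rich KB-8-5-11 cells received library compounds across a concentration range. Viability was quantified by luminescence after 72 h at 37 degree C.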
With CC(=O)N[C@@H](CC(C)C)C(=O)N[C@@H](CCC(=O)O)C(=O)N[C@@H](CCC(=O)O)C(=O)N[C@@H](CC(=O)O)C(=O)Nc1ccc2c(C(F)(F)F)cc(=O)oc2c1 (Ac-LEED-{AFC}) the “activity change, negative = cytotoxicity” value was 0.209% (inactive). For O=C(c1ccc(NS(=O)(=O)c2cccc3cccnc23)cc1)N1CCN(CC2CC2)CC1, the “activity change, negative = cytotoxicity” value was -17% (inactive). With C=C1CC[C@@H]2[C@](C)(CO[C@@H]3O[C@H](CO)[C@@H](O)[C@H](O)[C@H]3O)CCC[C@@]2(C)[C@@H]1CCC1=CCOC1=O the “outcome” value was “inactive [at 17.3 µM]”. In the case of C=CC1(C)CC(OC(=O)C(=C)C(O)COC(C)=O)C(C(=C)C(=O)OC)C(O)C1C(=C)CO (stereo not given), the “outcome” value is reported as “inactive [at 17.3 µM]”. For CCOC(=O)c1c(C)nn(-c2cccc([N+](=O)[O-])c2)c1C, the “activity change, negative = cytotoxicity” value was 6.8% (inactive). For CC1C(=O)CC2C3C(O)CC(C(=O)O)C12CC3(C)C (stereo not given), the “outcome” value was “inactive”. In the case of C/C=C(\C)C(=O)O[C@@H]1CC2[C@@H](CC=C3C[C@@H](O[C@H]4C[C@H](OC)[C@H](O[C@H]5C[C@H](OC)[C@H](O[C@H]6C[C@H](OC)[C@H](O[C@H]7C[C@@H](OC)[C@H](O[C@@H]8O[C@H](CO)[C@@H](O)[C@H](O)[C@H]8O)[C@@H](C)O7)[C@@H](C)O6)[C@@H](C)O5)[C@@H](C)O4)CC[C@@]32C)[C@@]2(O)CC[C@H](C(C)=O)[C@@]12C (stereo not given in full), the activity change, negative = cytotoxicity is reported as 3.56% [at 9.29 µM] (inactive). For C/C=C(\C)C(=O)OC[C@H]1O[C@H](O[C@H]2O[C@H](CO)[C@@H](OC(=O)/C(C)=C/C)[C@H](O)[C@H]2O[C@@H]2O[C@H](CO)[C@@H](O)[C@H](O)[C@H]2O)[C@H](O[C@@H]2O[C@H](CO)[C@@H](O)[C@H](O)[C@H]2O)[C@@H](O)[C@@H]1O, the outcome was “inactive [at 9.29 µM]”. In the case of C=CC1(C)C=C2C(O)CC3C(C)(C(=O)O)CCCC3(C)C2CC1 (stereo not given), the “outcome” value is reported as “inactive”. For c1ccc(C(OC2CCN(CCCc3nn[nH]n3)CC2)c2ccccc2)cc1, the “outcome” value was “inactive”. With CC(=O)O[C@@H]1[C@@H](OC(=O)/C=C/c2ccccc2)[C@H](C)O[C@@H](O[C@H]2[C@@H]3C=CO[C@@H](O[C@@H]4O[C@H](CO)[C@@H](O)[C@H](O)[C@H]4O)[C@@H]3[C@@]3(CO)O[C@@H]23)[C@@H]1OC(C)=O the “outcome” value was “inactive [at 17.3 µM]”. In the case of O=C1CC(c2ccc([N+](=O)[O-])cc2)=NN1c1ccccc1, the “activity change, negative = cytotoxicity” value is reported as 7.46% (inactive). For O=C(O)c1n[nH]c2c1C[C@H]1C[C@@H]21, the “outcome” value was “inactive”. With COc1cc(C[C@H]2COC(=O)[C@@H]2Cc2ccc(O)c(OC)c2)ccc1O the “outcome” value was “inactive”. With CC(C)=CC/C=C(/C)[C@H]1CC[C@]2(C)[C@@H]1[C@H](O)CC1[C@@]3(C)CC[C@H](O)C(C)(C)[C@@H]3[C@@H](O[C@@H]3O[C@H](CO)[C@@H](O)[C@H](O)[C@H]3O[C@@H]3O[C@@H](C)[C@H](O)[C@@H](O)[C@H]3O)C[C@]12C (stereo not given in full) the “outcome” value was “inactive [at 17.3 µM]”. In the case of CCOC(=O)c1ccnc(CNCC(=O)N(CC)CCN(C)C)c1, the “outcome” value is reported as “inactive”. With CC1CCC2C(C)(C)C(O)CCC2(C)C12Cc1c(O)cc3c(c1O2)CN=C3N (stereo not given) the “activity change, negative = cytotoxicity” value was 7.64% (inactive). For COc1cc(C2Oc3c(OC)cc(CCCO[C@@H]4O[C@H](CO)[C@@H](O)[C@H](O)[C@H]4O)cc3C2CO)ccc1O (stereo not given in full), the “activity change, negative = cytotoxicity” value was 0.807% [at 17.3 µM] (inactive). With C=C(C)[C@@H](C)[C@H]1O[C@]23C[C@]4(CO2)C(CCC2[C@@]5(C)CC[C@H](O[C@@H]6OC[C@H](O)[C@H](O[C@@H]7O[C@H](CO)[C@@H](O)[C@H](O)[C@H]7O)[C@H]6O[C@@H]6O[C@@H](CO)[C@H](O)[C@H]6O)C(C)(C)C5CC[C@]24C)C3[C@@](C)(O)[C@@H]1OC(C)=O (stereo not given in full) the activity change, negative = cytotoxicity was 4.3% [at 9.29 µM] (inactive). In the case of C=C1C(OC(C)=O)C(=O)C2C(C)(C)C(OC(C)=O)CCC2(C)C1CC(OC(C)=O)/C(C)=C/COC(C)=O (stereo not given), the “activity change, negative = cytotoxicity” value is reported as 0.406% [at 17.3 µM] (inactive). With OCc1ccccc1O[C@@H]1O[C@H](CO)[C@@H](O)[C@H](O)[C@H]1O the “activity change, negative = cytotoxicity” value was 5.93% (inactive). In the case of CC[C@H](C)/C=C(C)/C=C/C(=O)Cc1cc(O)c(C)c(O)c1C=O, the “activity change, negative = cytotoxicity” value is reported as 8.28% (inactive). In the case of CC1CCC2(C)C(CC(O)C(O)C23CO3)C1(C)CCC1=CC(=O)OC1O (stereo not given), the “activity change, negative = cytotoxicity” value is reported as -5.79% (inactive). With C=C1CC23CCC4[C@@](C)(CCC[C@@]4(C)C(=O)O)C2CCC1C3 (stereo not given in full) the “activity change, negative = cytotoxicity” value was 1.4% (inactive). In the case of COC(=O)c1cc(CN2CCN(C(=N)N)CC2)cc(C(=O)N2CCN(C(=O)c3ccc(C(=N)N)cc3)CC2)c1, the “outcome” value is reported as “inactive”. With C/C(=C/CCC(CO)C1CCC2(C)C3CCC4C(C)(C)C(OC5OC(CO)C(O)C(O)C5O)CC(O)C45CC35CCC12C)COC1OC(CO)C(O)C(O)C1O (stereo not given) the “outcome” value was “inactive [at 17.3 µM]”. With COc1ccccc1-n1c(SCC(=O)Nc2nc3ccc(C)cc3s2)nc2c(c1=O)SCC2 the “activity change, negative = cytotoxicity” value was -3.59% [at 17.3 µM] (inactive). In the case of COC(=O)[C@@]1(O)C=CC[C@@H]2[C@@]3(C)C[C@@H](c4ccoc4)OC(=O)[C@H]3CC[C@]21C, the “outcome” value is reported as “inactive”. With CC(=O)OC1C(O)CC(O[C@@H]2O[C@H](CO)[C@@H](O)[C@H](O)[C@H]2O)C2CCC3C(=O)OC(c4ccoc4)CC3(C)C21 (stereo not given in full) the “activity change, negative = cytotoxicity” value was 8.86% [at 17.3 µM] (inactive). With COc1c(C(CC(C)C)OC(C)=O)ccc(Oc2c(O)cc(C)cc2/C=C/C(C)=O)c1C(=O)O (stereo not given) the “activity change, negative = cytotoxicity” value was 3.34% [at 17.3 µM] (inactive). In the case of C/C=C/C1=CC2=CC(=O)C(C)(O)C(OC(=O)c3c(C)cc(O)cc3O)C2CO1 (stereo not given), the “activity change, negative = cytotoxicity” value is reported as 6.83% (inactive). For COC(=O)[C@H](CC1C=NC=N1)NCC12CC3CC(CC(C3)C1)C2 (stereo not given in full), the “activity change, negative = cytotoxicity” value was 7.98% (inactive). For COc1cc(C2OCC3C(c4ccc(OC5OC(CO)C(O)C(O)C5O)c(OC)c4)OCC23)ccc1O (stereo not given), the “activity change, negative = cytotoxicity” value was 8.63% [at 17.3 µM] (inactive). With C[C@@H]1O[C@@H](O[C@H]2[C@H](O[C@H]3CO[C@@H](O[C@H]4CC[C@@]5(C)C(CC[C@]6(C)C5CC[C@]57OC[C@@]8(CC[C@](C)(CO)CC85)[C@H](O)C[C@]76C)C4(C)C)[C@H](O[C@@H]4O[C@H](CO)[C@@H](O)[C@H](O)[C@H]4O)[C@H]3O)O[C@H](CO)[C@@H](O)[C@@H]2O)[C@H](O)[C@H](O)[C@H]1O (stereo not given in full) the activity change, negative = cytotoxicity was 8.31% [at 9.29 µM] (inactive). In the case of N[C@@H](CC(=O)N1CCn2c(nnc2C(F)(F)F)C1)Cc1[nH]nc2c(F)c(F)ccc12, the “activity change, negative = cytotoxicity” value is reported as 0.719% (inactive). In the case of COc1cc(/C=C/c2cc(O)cc(O[C@@H]3O[C@H](CO)[C@@H](O)[C@H](O)[C@H]3O)c2)ccc1O, the “activity change, negative = cytotoxicity” value is reported as -4.45% [at 17.3 µM] (inactive). For C[C@@H]1C(=O)O[C@H]2CC34[C@H]5C[C@@H](C(C)(C)C)C36[C@@H](OC(=O)[C@@H]6O)OC4(C(=O)O5)[C@]21O (stereo not given in full), the “activity change, negative = cytotoxicity” value was 5.91% (inactive). With CC1(C)CC2C3=CCC4C5(C)CCC(OC6OC(C(=O)O)C(O)C(O)C6OC6OC(CO)C(O)C(O)C6OC6OC(CO)C(O)C(O)C6O)C(C)(CO)C5CCC4(C)C3(C)CCC2(C)C(OC2OCC(O)C(OC3OC(CO)C(O)C(O)C3O)C2O)C1O (stereo not given) the activity change, negative = cytotoxicity was 1.76% [at 9.29 µM] (inactive). With CCn1nnnc1NCc1ccc(C(C)C)cc1 the “outcome” value was “inactive”. With O=c1ccn([C@@H]2O[C@H](CO)[C@@H](O)[C@H]2O)c(=O)[nH]1 the “outcome” value was “inactive”.
